# JMJD2A Tudor inh = inhibitors of human JMJD2A Tudor domain | O75164 | AlphaScreen JMJD2A-Tudor / H3K4me3 peptide binding | Potency, µM (series often up to 114 µM), inactives show at the top dose activity change, negative = inhibition, actives largely listed as inhibitors | 390,000 compounds, 4.4% hits | AID 504339; also: potency is read from the fitted curve at half-maximal effect; % is scaled to controls: 0 for no effect and ±100 for the full control effect; nearly all actives have a fitted effect of over 50% in size
# Six1-Eya2 blk = Six1/Eya2 interaction inhibition. 360,000 compounds, 0.56% hits. Q15475+O00167. activity change, % (test concentration not listed). AlphaScreen GST-Six1/His-Eya2 binding, biochemical; hits give low values; in the data active = activity change below about -65%; inconclusive = mostly about -30% to -63%; also: % is scaled to controls: 0 for no effect and ±100 for the full control effect
# Target sequence (O00167 whole entry, looked up): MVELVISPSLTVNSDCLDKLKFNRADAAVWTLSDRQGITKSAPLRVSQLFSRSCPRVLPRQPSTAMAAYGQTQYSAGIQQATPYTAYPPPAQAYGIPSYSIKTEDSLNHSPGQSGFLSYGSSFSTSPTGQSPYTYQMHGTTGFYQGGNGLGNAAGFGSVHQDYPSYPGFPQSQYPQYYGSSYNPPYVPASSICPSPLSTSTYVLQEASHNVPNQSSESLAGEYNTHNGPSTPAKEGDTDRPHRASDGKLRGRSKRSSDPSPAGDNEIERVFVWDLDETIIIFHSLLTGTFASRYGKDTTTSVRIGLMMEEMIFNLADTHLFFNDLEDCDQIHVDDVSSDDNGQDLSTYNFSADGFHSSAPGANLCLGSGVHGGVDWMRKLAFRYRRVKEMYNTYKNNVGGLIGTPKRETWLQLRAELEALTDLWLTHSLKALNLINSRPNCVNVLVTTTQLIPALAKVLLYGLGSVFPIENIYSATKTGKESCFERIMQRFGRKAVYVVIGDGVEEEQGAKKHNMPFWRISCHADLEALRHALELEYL
# Target sequence (Q15475 whole entry, looked up): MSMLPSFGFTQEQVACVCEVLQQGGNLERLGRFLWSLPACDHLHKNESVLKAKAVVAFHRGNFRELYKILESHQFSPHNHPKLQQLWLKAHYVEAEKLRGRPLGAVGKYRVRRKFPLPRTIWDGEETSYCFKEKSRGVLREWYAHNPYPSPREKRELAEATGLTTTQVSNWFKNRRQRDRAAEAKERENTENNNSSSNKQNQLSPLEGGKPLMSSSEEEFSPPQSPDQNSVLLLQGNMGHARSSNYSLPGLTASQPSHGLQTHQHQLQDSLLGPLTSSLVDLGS
#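 AlphaScreen with GST-Six1 and His-Eya2 (5X mix: 250 nM and 500 nM), glutathione donor and nickel acceptor beads; buffer 50 mM Tris pH 8.0, 300 mM NaCl, 1 mM TCEP; 1 h at 37 C in the dark.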
# G9a inh = G9a (human) methyltransferase inhibition; G9a H3K9 monomethylation, AlphaScreen, 2 h; 350,000 compounds, 8.8% hits; Potency, µM (titrated, usually from 102 µM), for inactives: at the top dose activity, negative = inhibition, actives largely listed as inhibitors; AID 504332; also: potency is read from the fitted curve at half-maximal effect; % is scaled to controls: 0 for no effect and ±100 for the full control effect; nearly all actives have a fitted effect of over 75% in size
#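 Compounds were preincubated with 20 nM G9a for 15 min, after which biotinylated H3K9 peptide (500 nM) and SAM (20 uM) started a 2 h room-temperature reaction. Monomethylated product was quantified by antibody-based AlphaScreen chemiluminescence.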
# CtBP-E1A inh = blocks the CtBP interaction with E1A; 340,000 compounds, 0.49% hits; activity change, % (concentration not given with the values); AlphaScreen GST-E1A/His-CtBP binding, 1536-well; hits give low values; in the data active = activity change below about -65%; inconclusive = mostly about -30% to -63%; also: % is scaled to controls: 0 for no effect and ±100 for the full control effect
#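 GST-E1A and His-tagged CtBP (125 nM each as 5X stock) were preincubated with pin-transferred compound for 2 h at 37 °C in the dark, then glutathione donor and nickel acceptor beads were added for 1 h before AlphaScreen reading.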
# HP1b binding inh = HP1-beta chromodomain-methylated histone interaction inhibition | P83916 | AlphaScreen HP1-beta / biotin-H3K9me3 peptide binding | Potency, µM (doses to about 114 µM), inactives show top-dose activity change, negative = inhibition, actives largely listed as inhibitors | 390,000 compounds, 0.56% hits; also: potency is read from the fitted curve at half-maximal effect; nearly all actives have a fitted effect of over 70% in size
#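 Compound inhibition of the preformed complex between 50 nM HP1-beta and 50 nM biotinylated H3K9me3 peptide was read by AlphaScreen. Buffer was PBS pH 7.4 with 0.01% Tween-20. Incubations ran 30 min at room temperature, with 10 ug/mL donor/acceptor beads.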
# BAZ2B inh = inhibitors of human BAZ2B bromodomain. Q9UIF8. AlphaScreen BAZ2B-H3K14Ac peptide displacement. Potency, µM (titrated, usually from 114 µM), for the others: at the highest dose activity change, negative = inhibition, usual class: inhibitors. 360,000 compounds, 4.4% hits; also: potency is read from the fitted curve at half-maximal effect; % is scaled to controls: 0 for no effect and ±100 for the full control effect; nearly all actives have a fitted effect of over 60% in size
#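 BAZ2B 50 nM plus b-H3(5-23)K14Ac 50 nM, PBS pH 7.4/0.01% Tween-20, 30 min RT; compound added (max 110 uM), 30 min RT; streptavidin donor/Ni-chelate acceptor beads 10 ug/mL final, 20 min dark; AlphaScreen read.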
# * hit, by the source's call; ? = inconclusive; nt = no result given; ! = a repeat was not active; [ ] = another dose, or the depositor's remark. Only some compounds are listed: those with a hit (about 10% of all), similar ones and a draw of the others. Unless noted, calls follow the shape of the dose curve; as a rule, active = well fitted inhibition curve with a large enough effect; inconclusive = small, poorly fitted or top-dose-only effect; inactive = no such curve, though single readings can be large or run the other way.
SMILES,JMJD2A Tudor inh,Six1-Eya2 blk,G9a inh,CtBP-E1A inh,HP1b binding inh,BAZ2B inh
CCN(CC)c1ccc(NC(=O)c2ccccc2)cc1S(=O)(=O)Nc1ccccc1OC,79.4µM*,-1.5,1µM*,-18.6,?,-35.8%
COc1ccc(Oc2nc(-c3ccccn3)nc3ccccc23)cc1,?,-86.1*,nt,-66.0*,6.2%,-16.1%
COc1ccc(NC(=O)CNc2ccccc2N2CCCC2=O)cc1S(=O)(=O)N1CCOCC1,-3.8%,-4.8,?,7.2,17.3%,6.6%
O=C(NC1CC1)C1Nc2ccc(OC(F)(F)F)cc2C2C=CCC12 (centres undefined),-17.2%,5.7,nt,3.1,37.8%,nt
O=[N+]([O-])c1ccc(NNC(=S)Nc2ccccc2)cc1,50.1µM*,?,?,-11.1,56.2µM*,50.1µM*
CCN1CCN(C(=O)C(C)Sc2nc3nc(C)cc(C)n3n2)CC1 (centres undefined),-6.9%,-1.1,nt,-0.5,32.2%,nt
FC(F)(F)c1cccc(CN2CCN(c3ncccn3)CC2)c1,-16.1%,5.2,nt,6.5,49.6%,nt
COc1ccc(N2C(=O)[C@@H]3[C@H](C2=O)[C@H]2C=CC=NN2[C@@H]3C(=O)Nc2ccc(Cl)cc2)cc1,?,-2.6,7.08µM*,-5.8,-5.9%,-32.6%
CCOC(=O)c1ccccc1NC(=O)Nc1cc2c(cc1N1CCCC1)n(C)c(=O)n2C,?,nt,?,nt,15.0%,50.1µM*
CC(C)=NNc1nc(-c2ccccc2)c(C)s1,-34.7%,-7.7,31.6µM*,-12.0,?,nt
Cc1cccc(C2C=C(c3ccc(C)c(C)c3)Nc3nnnn32)c1 (centres undefined),-0.3%,nt,?,nt,36.0%,11.7%
CC1=C(C(=O)N(C(C)C)C(C)C)CC(CC(=O)NCCCCc2ccccc2)C(=O)N1Cc1ccc(C(C)(C)C)cc1 (centres undefined),nt,2.4,nt,-26.2,nt,nt
CCc1c(C)sc(NC(=O)c2cc(C3CC3)on2)c1C#N,0.0%,1.2,44.7µM*,-11.7,-1.4%,10.1%
Cc1cc(C)n(-c2nc3cc(Cl)ccc3nc2Nc2ccc(CC(=O)O)cc2)n1,-5.8%,nt,16.4%[59 µM],nt,54.5%,9.0%
CCOc1ccccc1CNC(=O)CCCn1nc(C)c2sc3ccccc3c2c1=O,-1.3%,nt,?,nt,53.1%,-4.0%
CCCc1ccc(-c2cc(C(=O)N3CCN(c4ccccn4)CC3)c3ccccc3n2)cc1,-25.6%,-9.7,-8.6%,-6.7,32.3%,1.5%
CN(C)c1ccc2c(c1)C(=NO)c1ccccc1-2,39.8µM*,-65.8*,nt,0.5,44.7µM*,nt
COC(=O)c1ccc(C(=O)N2CCCC(C)(C(=O)NS(=O)(=O)C3CC3)C2)cc1 (centres undefined),nt,8.7,nt,4.7,nt,nt
S=c1[nH]nc(CSc2nc3ccccc3s2)n1Cc1ccccc1,?,-6.9,3.16µM*,-17.7,31.5%,-2.5%
Cc1ncc(COCc2ccccc2)c(CO)c1OCc1ccccc1,-2.1%,-3.8,nt,13.9,41.3%,nt
Cc1cc(=O)n(CCO)c(O)c1C#N,?,-0.9,?,-8.0,1.5%,?
N[C@H](CO)C(=O)O,nt,nt,11.9µM*!,nt,nt,nt
Fc1cccc(Cc2c(-c3ccc(Cl)cc3)nc3ccc(Br)cn23)c1,nt,1.9,nt,4.0,nt,nt
Nc1nc(C2CC(=O)OC23CCCCC3)cs1 (centres undefined),2.1%,4.4,2.3%[59 µM],-9.7,14.4%,-1.7%
COc1ccc(NC(=S)NCCSc2ccc(Cl)cc2)c(OC)c1,-32.9%,-9.6,12.6µM*,0.9,-21.4%,?
SMILES,JMJD2A Tudor inh,Six1-Eya2 blk,G9a inh,CtBP-E1A inh,HP1b binding inh,BAZ2B inh
CC(C)(C)c1ccccc1Nc1nc(C#N)nc(NC2CCCC2)n1,-17.1%,nt,nt,nt,nt,nt
CCC(=O)Oc1ccc2c(c1)O/C(=C\c1ccco1)C2=O,-30.3%,4.5,50.1µM*,5.7,?,?
Cc1ccc(C(=O)N/C(=C/c2ccco2)C(=O)N2CCOCC2)cc1,4.9%,-5.1,?,-11.2,18.8%,0.5%
O=C1CS/C(=N/N=C/c2ccccc2)N1Cc1ccco1,-17.4%,12.5,nt,3.3,7.9%,-11.3%
COc1ccc(C2C(C#N)=C(N)Oc3c2c(-c2ccccc2)nn3-c2ccccc2)c(OC)c1OC (centres undefined),?,2.4,50.1µM*,21.7,?,25.1µM*
CC(=O)c1ccc(OCC(O)CN2CCN(Cc3ccc4c(c3)OCO4)CC2)cc1 (centres undefined),63.1µM*,11.9,?,0.0,48.0%,-10.2%
CC(=O)Oc1ccc2c(c1)O/C(=C\c1ccncc1)C2=O,-13.6%,5.5,nt,-0.9,51.8%,2.7%
Cc1ccc(NS(=O)(=O)c2cccc3nsnc23)cc1[N+](=O)[O-],-21.0%,1.4,39.8µM*,-9.1,9.1%,-28.9%
C#CCOCCOCCOCCNc1nc(N2CCN(C(=O)CCCCCCCCCCNC(=O)[C@H]([C@@H](C)CC)n3cc(CCCCN=C(N)N)nn3)CC2)nc(N2CCN(C(=O)CCCCCCCCCCNC(=O)[C@@H]([C@H](C)O)n3cc(C)nn3)CC2)n1,56.2µM*,-26.1,11.8%[2.33 µM],-3.5,?,?
C[C@H](NC(=O)c1ccc(C(C)(C)C)cc1)C(=O)N1CCC2(CC1)NCCc1[nH]cnc12,-32.8%,-2.4,nt,-8.2,4.3%,?
COc1ccc(CCNC(=O)Cn2nnc3ccccc3c2=O)cc1,-9.6%,14.9,70.8µM*,9.3,19.8%,12.0%
CCC(=O)Oc1ccc(C/C(=N\O)c2ccc(O)cc2O)o1,?,-9.0,12.6µM*,-4.9,16.9%,?
CC(Sc1cnc2ccccc2n1)C(=O)O (centres undefined),1.7%,-0.7,?,4.8,36.4%,-0.3%
CCOC(=O)C1CCN(Cc2ccc(OCc3ccccc3)cc2)CC1,28.2µM*,0.7,28.2µM*,2.7,?,-36.6%
Oc1cccc(/C=C/c2ccc3cccc(O)c3n2)c1,-24.7%,-21.9,-14.7%,?,-6.5%,?
CC(C)C(=O)NC(=S)Nc1nnn(C)n1,1.12µM*,2.8,8.91µM*,4.4,?,56.2µM*
Cc1cc(O)c(Sc2ncn[nH]2)cc1NS(=O)(=O)c1ccc(Cl)cc1,-17.3%,-0.1,3.4%[12.7 µM],11.6,26.7%,-20.5%
Cc1ccc(OCC(O)CN2CCN(Cc3ccc4c(c3)OCO4)CC2)c(C)c1 (centres undefined),?,-6.3,-6.4%[59 µM],-11.0,?,?
CCOc1cc(C(=S)N2CCOCC2)ccc1OC(=O)c1ccc(C)cc1,?,?,44.7µM*,-27.9,-21.1%,-31.7%
CC(Nc1cccc([N+](=O)[O-])c1)C(=O)Nc1ccc(S(=O)(=O)N2CCCC2)cc1 (centres undefined),-32.2%,-7.2,50.1µM*,-0.7,3.1%,-8.8%
CCOc1ccccc1NC(=S)N1CCN(c2ccc(OC)cc2)CC1,?,-18.2,?,-16.5,13.9%,?
O=C(Nc1nc(-c2ccc3c(c2)OCCO3)cs1)C1CCCC1,?,-1.3,44.7µM*,-10.9,20.1%,?
CCOc1ccc(Cl)cc1S(=O)(=O)N1CCC(C(=O)NC2CC2)CC1,2.5%,0.3,9.3%,-6.4,24.3%,4.2%

# Compound activity: PubChem BioAssay, National Center for Advancing Translational Sciences (NCATS)
